Common to all, as to conditions: mRNA level, 48 h; actives raise or lower the signal
Read-out in one assay: CYP2C8 (gene 1558)
The experiment in a line: LTEA_HepaRG_CYP2C8: Life Technologies and Expression Analysis (LTEA) Assay for CYP2C8 using HepaRG (AID 2283483). The essentials:
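CYP2C8 expression measured by TaqMan qRT-PCR and normalized to three housekeeping genes. HepaRG cultures were treated for 48 h with an eight-point half-log series topping at 100 uM, vehicle 0.5% DMSO, duplicates; fitted both directions against DMSO.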

Read-out in a further assay: CYP2C9 (gene 1559)
Kind of assay: LTEA_HepaRG_CYP2C9: Life Technologies and Expression Analysis (LTEA) Assay for CYP2C9 using HepaRG (AID 2283484). The essentials:
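CYP2C9 transcript level, quantified by TaqMan qRT-PCR against three housekeeping genes, was fitted bidirectionally relative to 0.5% DMSO. HepaRG cultures were treated 48 h, in duplicate, at eight half-log concentrations topping at 100 uM.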

Read-out in a further assay: CYP2E1 (gene 1571)
Kind of assay: LTEA_HepaRG_CYP2E1: Life Technologies and Expression Analysis (LTEA) Assay for CYP2E1 using HepaRG (AID 2283485). The essentials: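 Readout is qRT-PCR of CYP2E1 mRNA, normalized to three housekeeping genes and fitted bidirectionally against 0.5% DMSO. HepaRG cells were dosed 48 h at eight concentrations, highest 100 uM with half-log dilutions.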

Read-out in another assay: CYP4A11 (gene 1579)
Kind of assay: LTEA_HepaRG_CYP4A11: Life Technologies and Expression Analysis (LTEA) Assay for CYP4A11 using HepaRG (AID 2283486). The essentials: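 CYP4A11 transcript levels were quantified by TaqMan qRT-PCR after HepaRG human liver cells were treated for 48 hours with test chemicals (top 100 uM, half-log dilutions, 0.5% DMSO). Gain or loss of signal was fitted relative to DMSO.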

Read-out in assay [1]: Cytochrome P450 3A4 (Homo sapiens) (UniProt P08684)
Kind of assay: LTEA_HepaRG_CYP3A4: Life Technologies and Expression Analysis (LTEA) Assay for CYP3A4 using HepaRG (AID 2283487). The method, boiled down: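 In a human hepatic line (HepaRG), duplicate wells were treated 48 h with up to 100 uM chemical in half-log dilutions. Endpoint: CYP3A4 mRNA induction or loss relative to 0.5% DMSO vehicle, by qRT-PCR.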

Read-out in assay [2]: DNA damage-inducible transcript 3 (DDIT3), DDIT3 (gene 1649)
Kind of assay: LTEA_HepaRG_DDIT3: Life Technologies and Expression Analysis (LTEA) Assay for DNA damage-inducible transcript 3 (DDIT3) using HepaRG (AID 2283488). The essentials:
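Cells are human HepaRG liver cells treated for 48 h with eight half-log concentrations up to 100 uM in 0.5% DMSO. Transcript levels come from qRT-PCR normalized to three housekeeping genes, with activity fitted in both directions relative to vehicle.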

Read-out in assay [3]: Pro-epidermal growth factor (Homo sapiens) (UniProt P01133)
Kind of assay: LTEA_HepaRG_EGF: Life Technologies and Expression Analysis (LTEA) Assay for Epidermal growth factor (EGF) using HepaRG (AID 2283489). The method, boiled down: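 qRT-PCR readout of EGF transcript after 48 h chemical exposure of HepaRG cells; eight concentrations from 100 uM down in half-log steps, duplicate wells, 0.5% DMSO vehicle. Bidirectional curve fitting against DMSO baseline.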

Read-out in assay [4]: Early growth response protein 1 (EGR1) transcription factor, EGR1 (gene 1958)
Kind of assay: LTEA_HepaRG_EGR1: Life Technologies and Expression Analysis (LTEA) Assay for Early growth response protein 1 (EGR1) transcription factor using HepaRG (AID 2283490). The method, boiled down:
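EGR1 transcript levels quantified by qRT-PCR (Fluidigm arrays) against three housekeeping genes after 48 h chemical exposure of HepaRG cells. Eight-point half-log series topping at 100 uM, 0.5% DMSO vehicle, analyzed for gain or loss.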

Read-out in assay [5]: Ezrin (EZR), EZR (gene 7430)
Kind of assay: LTEA_HepaRG_EZR: Life Technologies and Expression Analysis (LTEA) Assay for Ezrin (EZR) using HepaRG (AID 2283491). The method, boiled down:
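Gain or loss of EZR mRNA is scored relative to 0.5% DMSO in human HepaRG cultures treated 48 h with test chemicals in duplicate, eight half-log concentrations from 100 uM.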

Read-out in assay [6]: Cytochrome P450 3A7 (Homo sapiens) (UniProt P24462)
Kind of assay: LTEA_HepaRG_CYP3A7: Life Technologies and Expression Analysis (LTEA) Assay for CYP3A7 using HepaRG (AID 2283492). The essentials:
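CYP3A7 transcript levels were read by TaqMan qRT-PCR on Fluidigm arrays after 48 h chemical exposure of human HepaRG cells, with housekeeping-gene normalisation. Eight half-log concentrations up to 100 uM in 0.5% DMSO were tested in duplicate.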

Read-out in assay [7]: Fatty Acid-Binding Protein 1 (FABP1), FABP1 (gene 2168)
Kind of assay: LTEA_HepaRG_FABP1: Life Technologies and Expression Analysis (LTEA) Assay for Fatty Acid-Binding Protein 1 (FABP1) using HepaRG (AID 2283494). The essentials:
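FABP1 expression by TaqMan qRT-PCR, normalised to three housekeeping genes, in HepaRG cells after 48 h chemical treatment. Eight-point half-log series topping at 100 uM in 0.5% DMSO, duplicates; gain or loss fitted relative to vehicle.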

Read-out in assay [8]: Cytochrome P450 4A22 (Homo sapiens) (UniProt Q5TCH4)
The experiment in a line: LTEA_HepaRG_CYP4A22: Life Technologies and Expression Analysis (LTEA) Assay for Cytochrome P450 4A22 (CYP4A22) using HepaRG (AID 2283495). The method, boiled down: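 HepaRG, 48 h post-plating -> serum-free induction medium; dosed 48 h, duplicate, 8 conc. (100 uM top, half-log), 0.5% DMSO. Readout: CYP4A22 mRNA by qRT-PCR, ACTB/GAPDH/POLR2A normalization; gain/loss fit relative to DMSO.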

Read-out in assay [9]: Cytochrome P450 7A1 (Homo sapiens) (UniProt P22680)
The experiment in a line: LTEA_HepaRG_CYP7A1: Life Technologies and Expression Analysis (LTEA) Assay for Cytochrome P450 7A1 (CYP7A1) using HepaRG (AID 2283496). The method, boiled down:
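HepaRG, 48 h exposure, 8-pt half-log series from 100 uM, 0.5% DMSO vehicle, duplicates. Readout: TaqMan qRT-PCR mRNA vs three housekeeping genes; bidirectional curve fit against DMSO baseline.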

Read-out in assay [10]: Glutathione S-Transferase (GSTA2), GSTA2 (gene 2939)
The experiment in a line: LTEA_HepaRG_GSTA2: Life Technologies and Expression Analysis (LTEA) Assay for Glutathione S-Transferase (GSTA2) using HepaRG (AID 2283497). The method, boiled down:
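GSTA2 transcript levels came from Fluidigm TaqMan qRT-PCR normalized to three housekeeping genes, fitted in both directions against DMSO. HepaRG cultures received chemicals for 48 h in serum-free induction medium (0.5% DMSO), 8 half-log concentrations up to 100 uM, duplicate.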

Read-out in assay [11]: Glutamate-cysteine ligase catalytic (GCLC), GCLC (gene 2729)
Kind of assay: LTEA_HepaRG_GCLC: Life Technologies and Expression Analysis (LTEA) Assay for Glutamate-cysteine ligase catalytic (GCLC) using HepaRG (AID 2283498). The method, boiled down: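 Expression by TaqMan qRT-PCR, normalized to three housekeeping genes (ACTB, GAPDH, POLR2A), with up- or down-regulation fitted against DMSO. HepaRG cells dosed in duplicate for 48 h with 8 half-log concentrations up to 100 uM, vehicle 0.5% DMSO.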

Read-out in assay [12]: Heat shock 70 kDa protein 1 (HSPA1A), gene 3303
Kind of assay: LTEA_HepaRG_HSPA1A: Life Technologies and Expression Analysis (LTEA) Assay for Heat shock 70 kDa protein 1 (HSPA1A) using HepaRG (AID 2283502). The essentials: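 Cells were plated and cultured for 48 h, then switched to serum-free induction medium. Chemicals were added at eight half-log concentrations up to 100 uM for 48 h. RNA was then isolated and HSPA1A measured by qRT-PCR with bidirectional curve fitting against DMSO.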

Among the data in PubChem BioAssay (EPA / NIEHS) are outcome and AC50 values, retold here.

Active and inactive are the calls of the source. Rule for the calls: active = hit-call score of the fitted dose curve at least 0.9, where 1 is the maximum; inactive = score below 0.9.

Sequence of Cytochrome P450 3A4 (Homo sapiens) (P08684 whole entry, looked up): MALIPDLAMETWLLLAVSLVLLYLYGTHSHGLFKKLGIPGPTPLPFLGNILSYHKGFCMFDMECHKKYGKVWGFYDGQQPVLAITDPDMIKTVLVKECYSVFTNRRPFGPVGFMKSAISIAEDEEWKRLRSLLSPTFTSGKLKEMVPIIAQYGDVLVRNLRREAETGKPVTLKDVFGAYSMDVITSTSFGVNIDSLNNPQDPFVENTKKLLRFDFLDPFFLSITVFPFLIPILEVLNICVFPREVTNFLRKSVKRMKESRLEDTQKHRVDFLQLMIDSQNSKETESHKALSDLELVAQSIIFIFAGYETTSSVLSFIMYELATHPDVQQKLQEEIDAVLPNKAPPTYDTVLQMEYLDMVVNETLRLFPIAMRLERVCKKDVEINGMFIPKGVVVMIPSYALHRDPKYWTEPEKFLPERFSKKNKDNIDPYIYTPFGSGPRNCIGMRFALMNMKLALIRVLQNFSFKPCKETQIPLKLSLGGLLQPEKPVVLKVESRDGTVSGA
Sequence of Cytochrome P450 3A7 (Homo sapiens) (P24462 whole entry, looked up): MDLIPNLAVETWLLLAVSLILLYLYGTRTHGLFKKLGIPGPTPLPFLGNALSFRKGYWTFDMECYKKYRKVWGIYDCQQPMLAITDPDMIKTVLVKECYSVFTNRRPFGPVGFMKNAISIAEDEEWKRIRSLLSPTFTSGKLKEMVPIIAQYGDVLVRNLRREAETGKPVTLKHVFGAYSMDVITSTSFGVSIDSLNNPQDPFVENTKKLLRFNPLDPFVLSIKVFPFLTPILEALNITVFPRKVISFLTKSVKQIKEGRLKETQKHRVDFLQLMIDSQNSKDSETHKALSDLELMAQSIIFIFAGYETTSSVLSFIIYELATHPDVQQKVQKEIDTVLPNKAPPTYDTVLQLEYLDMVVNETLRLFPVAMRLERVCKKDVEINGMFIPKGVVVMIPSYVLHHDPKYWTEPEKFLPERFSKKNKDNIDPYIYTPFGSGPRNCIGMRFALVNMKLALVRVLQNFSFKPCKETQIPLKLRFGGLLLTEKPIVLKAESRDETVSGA

For the compound `CN1CSC(=S)N(C)C1`, the call (with CYP2C8 (gene 1558); with CYP2C9 (gene 1559); with CYP2E1 (gene 1571); with CYP4A11 (gene 1579); in assay [1]; in assay [2]) was inactive. The outcome in assay [3], in assay [4], in [5], in assay [6], in assay [7] and in assay [8] was inactive. Also, the outcome in assay [9], in assay [10], in assay [11] and in assay [12] was inactive.
`Clc1ccccc1-c1nnc(-c2ccccc2Cl)nn1`: the compound was classed as inactive (with CYP2C8 (gene 1558); with CYP2C9 (gene 1559); in the assay with CYP4A11 (gene 1579); in [2]; in assay [3]; in assay [4]). The compound was classed as inactive in [5], in [8], in assay [10] and in assay [12]. The concentration at half-maximal activity (AC50) in the assay with CYP2E1 (gene 1571) is 20.7 µM (active); in assay [1] it was 9.38 µM (active); in assay [6], 6.87 µM (active); in [7] it was 18.8 µM (active); in assay [9], 24 µM (active).
`CNC(=O)CSP(=S)(OC)OC`: the call (in the assay with CYP2C8 (gene 1558); with CYP2C9 (gene 1559); in the assay with CYP2E1 (gene 1571); in the assay with CYP4A11 (gene 1579); in assay [1]; in [2]) was inactive. Further, the outcome in assay [3], in assay [4], in [5], in [6], in [7] and in assay [8] was inactive. Further, the compound was classed as inactive in [9], in [10], in assay [11] and in [12].
Regarding `C[C@H]1[C@H](c2ccc(Cl)cc2)SC(=O)N1C(=O)NC1CCCCC1`, the half-maximal activity concentration (AC50) with CYP2C8 (gene 1558) was 77.8 µM (active); with CYP2C9 (gene 1559), 78.6 µM (active); with CYP2E1 (gene 1571) it was 32.5 µM (active); in the assay with CYP4A11 (gene 1579), 40.4 µM (active); in [1], 90 µM (active); in assay [2], 72.3 µM (active). Moreover, the half-maximal activity concentration (AC50) in [5] was 77.9 µM (active); in [6], 61.6 µM (active); in [7], 55.8 µM (active); in assay [8], 47.1 µM (active); in assay [9], 78.9 µM (active); in assay [10], 79.3 µM (active). The AC50 in assay [11] is 67.4 µM (active). Also, the compound was called inactive in assay [3], in assay [4] and in assay [12].
As to `CCOC1Oc2ccc(OS(C)(=O)=O)cc2C1(C)C` (stereo not given), the concentration at half-maximal activity (AC50) was 86.4 µM (active) with CYP2C8 (gene 1558); 82 µM (active) with CYP2C9 (gene 1559); 62.6 µM (active) with CYP2E1 (gene 1571); 69.1 µM (active) with CYP4A11 (gene 1579); 11.8 µM (active) in [1]; 93 µM (active) in assay [2]. The AC50 in assay [5] was 78.8 µM (active); in assay [7] it was 63.7 µM (active); in assay [8] it was 62.6 µM (active); in assay [9], 85.6 µM (active); in assay [10], 82 µM (active). Besides, the compound was classed as inactive in [3], in assay [4], in assay [6], in assay [11] and in assay [12].
With `OCCOc1ccccc1`, the compound was called inactive (with CYP2C8 (gene 1558); with CYP2C9 (gene 1559); with CYP2E1 (gene 1571); in the assay with CYP4A11 (gene 1579); in assay [1]; in assay [2]). In addition, the compound was called inactive in assay [3], in [4], in assay [5], in [6], in assay [7] and in [8]. Moreover, the call in assay [9], in assay [10], in assay [11] and in assay [12] was inactive.
